Results taken from PubChem BioAssay (NCI).
The panel holds about 79,000 compounds, 15% with a hit somewhere; the sample as a whole holds those more often. Values without a mark were called inactive. Active and inactive are the calls of the source. Cut-off read from the data, not from the text of the source: active = growth inhibition above about 70%; inactive = the rest.

How the values were obtained:
[1] = NCI Yeast Anticancer Drug Screen. Data for the rad52 strain (AID 147);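 note: 0% = growth of vehicle-treated control cultures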; conditions: S. cerevisiae rad52 mutant growth inhibition, hits give high values
How it was run: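 Vehicle-treated cultures served as the reference for growth inhibition of compound-exposed yeast bearing a DNA repair mutation.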

[2] = NCI Yeast Anticancer Drug Screen. Data for the rad50EPP+ strain (AID 151);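 note: 0% = growth of vehicle-treated control cultures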; conditions: S. cerevisiae rad50 mutant strain, hits give high values
How it was run: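 In this screen, rad50EPP+ yeast were exposed to compounds. Growth inhibition was scored against vehicle-treated controls.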

[3] = NCI Yeast Anticancer Drug Screen. Data for the rad50 strain (AID 155);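 note: 0% = growth of vehicle-only cultures of the same strain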; conditions: S. cerevisiae rad50 strain growth inhibition, hits give high values
How it was run: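 Inhibition values express reduced yeast growth in compound-treated cultures relative to vehicle-treated controls.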

[4] = NCI Yeast Anticancer Drug Screen. Data for the mec2-1 strain (AID 157); conditions: S. cerevisiae mec2-1 strain, hits give high values
How it was run: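 Vehicle-treated cultures served as reference for growth inhibition of compound-exposed mec2-1 yeast.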

[5] = NCI Yeast Anticancer Drug Screen. Data for the sgs1 mgt1 strain (AID 161);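 note: 0% = growth of cultures given vehicle only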; conditions: S. cerevisiae sgs1 mgt1 strain, hits give high values
How it was run: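 Inhibition of yeast growth, normalised to vehicle-treated controls, is reported for a strain bearing genetic alterations in DNA damage repair.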

[6] = NCI Yeast Anticancer Drug Screen. Data for the CLN2oe strain (AID 163);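 note: 0% = growth of vehicle-only control cultures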; conditions: S. cerevisiae CLN2oe strain, hits give high values
How it was run: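 Inhibition relative to vehicle-treated yeast is reported. Cells: strain with genetic alteration in cell-cycle control, grown with compound.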

[7] = NCI Yeast Anticancer Drug Screen. Data for the cln2 rad14 strain (AID 165);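 note: 0% = growth equal to vehicle treated cultures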; conditions: S. cerevisiae cln2 rad14 strain, hits give high values
How it was run: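 Each compound was tested on cln2 rad14 yeast. Inhibition of growth was calculated against vehicle-exposed controls.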

[8] = NCI Yeast Anticancer Drug Screen. Data for the bub3 strain (AID 167); conditions: S. cerevisiae bub3 mutant strain, hits give high values
How it was run: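 Steps: expose the mutant yeast strain to compound; grow alongside vehicle-treated cultures; measure growth; express inhibition against the vehicle cultures.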

[9] = NCI Yeast Anticancer Drug Screen. Data for the wt2 strain (AID 169);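 note: 0% = growth of vehicle-treated yeast cultures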; conditions: S. cerevisiae wt2 strain growth inhibition, hits give high values
How it was run: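 Inhibition of yeast growth was determined after compound treatment, normalised to controls receiving only vehicle.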

[10] = NCI Yeast Anticancer Drug Screen. Data for the mlh1 strain (AID 171);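 note: 0% = growth of vehicle-treated control cultures of the same strain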; conditions: S. cerevisiae mlh1 strain growth inhibition, hits give high values
How it was run: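 Vehicle-normalised growth inhibition of a repair- or checkpoint-altered yeast strain following compound treatment.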

[11] = NCI Yeast Anticancer Drug Screen. Data for the sgs1 strain (AID 173);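 note: 0% = growth of vehicle-only control cultures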; conditions: S. cerevisiae sgs1 mutant, hits give high values
How it was run: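 Screen format: yeast with repair or checkpoint alterations, compound exposure, growth read relative to vehicle.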

[12] = NCI Yeast Anticancer Drug Screen. Data for the mlh1 rad18 strain (AID 175); conditions: S. cerevisiae mlh1 rad18 strain growth inhibition, hits give high values
How it was run: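 Vehicle-treated cultures served as the reference for growth inhibition in a yeast strain carrying DNA damage repair alterations exposed to each compound.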

[13] = NCI Yeast Anticancer Drug Screen. Data for the rad18 strain (AID 177); conditions: S. cerevisiae rad18 mutant growth inhibition, hits give high values
How it was run: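 Test articles were incubated with altered yeast defective in DNA damage repair. Results are given as inhibition of growth versus vehicle.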

[14] = NCI Yeast Anticancer Drug Screen. Data for the rad14 strain (AID 159);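 note: 0% = growth of vehicle-treated control cultures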; conditions: S. cerevisiae rad14 strain growth inhibition, hits give high values
How it was run: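 A mutant yeast strain defective in DNA damage repair is treated with compound; inhibition of its growth is scored against untreated, vehicle-exposed cultures.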

[15] = at 5.0 µM (retest, dose inferred, filed as 0.5)
[16] = at 50.0 µM (retest, dose inferred, filed as 5.0)

With O=C1c2ccccc2C(=O)c2cc(S(=O)(=O)Nc3ccccc3)ccc21 the growth inhibition ([1]; at 1.2 µM) was 0%, the growth inhibition ([1]; at 3.7 µM) was 7% and the growth inhibition ([1]; at 11.0 µM) was 16%. It also gave a growth inhibition ([1]; at 33.0 µM) of 26%, a growth inhibition ([1]; at 100.0 µM) of 19% and a growth inhibition ([2]; at 1.2 µM) of 9%. It also gave a growth inhibition ([2]; at 3.7 µM) of 21%, a growth inhibition ([2]; at 11.0 µM) of 34% and a growth inhibition ([2]; at 33.0 µM) of 45%. For the same compound, the growth inhibition ([2]; at 100.0 µM) was 47%, the growth inhibition ([3]; at 1.2 µM) was 1% and the growth inhibition ([3]; at 3.7 µM) was 7%. It also gave a growth inhibition [3, 15] of 60%, a growth inhibition ([3]; at 11.0 µM) of 11% and a growth inhibition ([3]; at 33.0 µM) of 23%. The growth inhibition [3, 16] was 49%, the growth inhibition ([3]; at 50.0 µM) was 96.2% (active) and the growth inhibition ([3]; at 100.0 µM) was 22%. For the same compound, the growth inhibition ([4]; at 1.2 µM) was -1%, the growth inhibition ([4]; at 3.7 µM) was 5% and the growth inhibition [4, 15] was 33%. The growth inhibition ([4]; at 11.0 µM) was 12%, the growth inhibition ([4]; at 33.0 µM) was 21% and the growth inhibition [4, 16] was 61%. For the same compound, the growth inhibition ([4]; at 50.0 µM) was 91.4% (active), the growth inhibition ([4]; at 100.0 µM) was 19% and the growth inhibition [5, 15] was 51%. For the same compound, the growth inhibition [5, 16] was 61%, the growth inhibition ([5]; at 50.0 µM) was 96.2% (active) and the growth inhibition ([6]; at 1.2 µM) was -6%. The growth inhibition ([6]; at 3.7 µM) was -15%, the growth inhibition ([6]; at 11.0 µM) was 5% and the growth inhibition ([6]; at 33.0 µM) was 7%. It also gave a growth inhibition ([6]; at 100.0 µM) of 2%, a growth inhibition [7, 15] of 22% and a growth inhibition [7, 16] of 37%. For the same compound, the growth inhibition ([7]; at 50.0 µM) was 92.2% (active), the growth inhibition ([8]; at 1.2 µM) was 0% and the growth inhibition ([8]; at 3.7 µM) was 4%. The growth inhibition [8, 15] was 58%, the growth inhibition ([8]; at 11.0 µM) was 24% and the growth inhibition ([8]; at 33.0 µM) was 33%. The growth inhibition [8, 16] was 84% (active), the growth inhibition ([8]; at 50.0 µM) was 96.1% (active) and the growth inhibition ([8]; at 100.0 µM) was 25%. For the same compound, the growth inhibition ([9]; at 1.2 µM) was 3%, the growth inhibition ([9]; at 3.7 µM) was 6% and the growth inhibition ([9]; at 11.0 µM) was 9%. It also gave a growth inhibition ([9]; at 33.0 µM) of 14%, a growth inhibition ([9]; at 100.0 µM) of 8% and a growth inhibition ([10]; at 1.2 µM) of 0%. It also gave a growth inhibition ([10]; at 3.7 µM) of 2%, a growth inhibition ([10]; at 11.0 µM) of 10% and a growth inhibition ([10]; at 33.0 µM) of 14%. The growth inhibition ([10]; at 100.0 µM) was 12%, the growth inhibition ([11]; at 1.2 µM) was 2% and the growth inhibition ([11]; at 3.7 µM) was 5%. The growth inhibition ([11]; at 11.0 µM) was 18%, the growth inhibition ([11]; at 33.0 µM) was 22% and the growth inhibition ([11]; at 100.0 µM) was 18%. For the same compound, the growth inhibition [12, 15] was 77% (active), the growth inhibition [12, 16] was 75% (active) and the growth inhibition ([12]; at 50.0 µM) was 97.7% (active). It also gave a growth inhibition ([13]; at 1.2 µM) of 0%, a growth inhibition ([13]; at 3.7 µM) of 2% and a growth inhibition ([13]; at 11.0 µM) of 9%. The growth inhibition ([13]; at 33.0 µM) was 19% and the growth inhibition ([13]; at 100.0 µM) was -78%.

In the case of COC(=O)c1cccc(C)c1C(=O)c1c(C)cc(C)cc1C, the growth inhibition ([1]; at 1.2 µM) is reported as -1%, the growth inhibition ([1]; at 3.7 µM) is reported as -1% and the growth inhibition ([1]; at 11.0 µM) is reported as 4%. For the same compound, the growth inhibition ([1]; at 33.0 µM) was 28%, the growth inhibition ([1]; at 100.0 µM) was 77% (active) and the growth inhibition ([2]; at 1.2 µM) was -6%. For the same compound, the growth inhibition ([2]; at 3.7 µM) was 6%, the growth inhibition ([2]; at 11.0 µM) was 5% and the growth inhibition ([2]; at 33.0 µM) was 26%. The growth inhibition ([2]; at 100.0 µM) was 76% (active), the growth inhibition ([3]; at 1.2 µM) was -1% and the growth inhibition ([3]; at 3.7 µM) was 1%. The growth inhibition [3, 15] was -10%, the growth inhibition ([3]; at 11.0 µM) was 5% and the growth inhibition ([3]; at 33.0 µM) was 28%. The growth inhibition [3, 16] was 52%, the growth inhibition ([3]; at 50.0 µM) was 15.5% and the growth inhibition ([3]; at 100.0 µM) was 76% (active). It also gave a growth inhibition ([4]; at 1.2 µM) of -3%, a growth inhibition ([4]; at 3.7 µM) of -1% and a growth inhibition [4, 15] of 3%. For the same compound, the growth inhibition ([4]; at 11.0 µM) was 4%, the growth inhibition ([4]; at 33.0 µM) was 21% and the growth inhibition [4, 16] was 59%. The growth inhibition ([4]; at 50.0 µM) was 22.8%, the growth inhibition ([4]; at 100.0 µM) was 72% (active) and the growth inhibition ([14]; at 1.2 µM) was 0%. The growth inhibition ([14]; at 3.7 µM) was 0%, the growth inhibition ([14]; at 11.0 µM) was 5% and the growth inhibition ([14]; at 33.0 µM) was 20%. For the same compound, the growth inhibition ([14]; at 100.0 µM) was 47%, the growth inhibition [5, 15] was -7% and the growth inhibition [5, 16] was 25%. It also gave a growth inhibition ([5]; at 50.0 µM) of 25.1%, a growth inhibition ([6]; at 1.2 µM) of 3% and a growth inhibition ([6]; at 3.7 µM) of 2%. The growth inhibition ([6]; at 11.0 µM) was 2%, the growth inhibition ([6]; at 33.0 µM) was 11% and the growth inhibition ([6]; at 100.0 µM) was 42%. The growth inhibition [7, 15] was -25%, the growth inhibition [7, 16] was 15% and the growth inhibition ([7]; at 50.0 µM) was 25.2%. It also gave a growth inhibition ([8]; at 1.2 µM) of 0%, a growth inhibition ([8]; at 3.7 µM) of -2% and a growth inhibition [8, 15] of 9%. For the same compound, the growth inhibition ([8]; at 11.0 µM) was -3%, the growth inhibition ([8]; at 33.0 µM) was 4% and the growth inhibition [8, 16] was 22%. The growth inhibition ([8]; at 50.0 µM) was 16.8%, the growth inhibition ([8]; at 100.0 µM) was 62% and the growth inhibition ([9]; at 1.2 µM) was -3%. For the same compound, the growth inhibition ([9]; at 3.7 µM) was -3%, the growth inhibition ([9]; at 11.0 µM) was -4% and the growth inhibition ([9]; at 33.0 µM) was 9%. The growth inhibition ([9]; at 100.0 µM) was 50%, the growth inhibition ([10]; at 1.2 µM) was -1% and the growth inhibition ([10]; at 3.7 µM) was 2%. The growth inhibition ([10]; at 11.0 µM) was 6%, the growth inhibition ([10]; at 33.0 µM) was 19% and the growth inhibition ([10]; at 100.0 µM) was 59%. For the same compound, the growth inhibition ([11]; at 1.2 µM) was 1%, the growth inhibition ([11]; at 3.7 µM) was 3% and the growth inhibition ([11]; at 11.0 µM) was 7%. For the same compound, the growth inhibition ([11]; at 33.0 µM) was 25%, the growth inhibition ([11]; at 100.0 µM) was 65% and the growth inhibition [12, 15] was 4%. The growth inhibition [12, 16] was 82% (active), the growth inhibition ([12]; at 50.0 µM) was 15.7% and the growth inhibition ([13]; at 1.2 µM) was 4%. For the same compound, the growth inhibition ([13]; at 3.7 µM) was 7%, the growth inhibition ([13]; at 11.0 µM) was 10% and the growth inhibition ([13]; at 33.0 µM) was 28%. The growth inhibition ([13]; at 100.0 µM) was 67%.
